# Compound activity deposited in PubChem by several laboratories.
# Most compounds without a hit are left out; they make up all but 3.8% or so of the library.
# ADAM10 inh: inhibitors of human ADAM10; 370,000 compounds, 0.62% hits; O14672; inhibition, % at 7 µM; recombinant ADAM10, EDANS/DABCYL FRET peptide cleavage, 3 h; AID 720582;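 active means inhibition above a per-campaign cutoff equal to the mean of compounds falling between control-based bounds plus 3 SD, cut at about 20% in these data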;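 further: 0% = DMSO wells while the 100% control is not disclosed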
# Target sequence (O14672 214-748 limits assumed): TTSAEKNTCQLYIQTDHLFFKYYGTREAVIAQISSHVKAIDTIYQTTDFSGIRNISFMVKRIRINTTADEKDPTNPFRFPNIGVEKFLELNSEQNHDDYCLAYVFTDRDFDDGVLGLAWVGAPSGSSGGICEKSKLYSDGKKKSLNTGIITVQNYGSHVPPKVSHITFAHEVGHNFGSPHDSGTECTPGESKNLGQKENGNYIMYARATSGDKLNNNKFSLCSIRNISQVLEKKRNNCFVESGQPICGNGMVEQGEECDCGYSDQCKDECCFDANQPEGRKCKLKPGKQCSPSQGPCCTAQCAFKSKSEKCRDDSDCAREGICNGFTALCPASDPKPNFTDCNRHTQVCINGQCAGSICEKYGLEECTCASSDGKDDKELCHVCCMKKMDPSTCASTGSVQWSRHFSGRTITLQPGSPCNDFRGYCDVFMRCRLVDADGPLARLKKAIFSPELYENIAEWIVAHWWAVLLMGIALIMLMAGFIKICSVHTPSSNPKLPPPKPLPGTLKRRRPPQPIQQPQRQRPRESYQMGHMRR
# ADAM17 inh: ADAM17 inhibition, QFRET primary screen. P78536. recombinant ADAM17, EDANS/DABCYL FRET peptide cleavage. inhibition, % at 6.95 µM. 370,000 compounds, 0.83% hits;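 active means inhibition above the mean of compounds lying between control limits plus 3 SD, set per campaign, cut at about 8.5% in these data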;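 further: 0% = DMSO-only wells as the low control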
# FGF22 binding: shifts melting point of recombinant human FGF22 | AID 651658 | recombinant FGF22 thermal shift, SYPRO orange fluorescence; percent of sucrose octasulfate shift, DMSO zero | activity (Tm shift, normalised), % at 9.99 µM | 340,000 compounds, 1.5% hits | Q9HCT0;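 active means mean Tm shift, scaled 0 neutral to 100 positive control, at about 1.3% or above, every replicate too, limit read from the data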
# Ecoli rRNA inh: inhibitors of bacterial rRNA selective over humanized ribosomes | E. coli WT GFP vs humanized-ribosome RFP mutants, fluorescence, 24 h; stronger effect = lower value; DMSO median 0, no signal -100 | GFP signal change (wild-type ribosome), % (concentration not given with the values) | 350,000 compounds, 1.6% hits | AID 720706;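 active means significant combined selectivity score with lowered wild-type GFP, culture density cut under 30%, mutant RFP and density less affected; inactive means any of these conditions unmet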
# proKLK7 act: activates the human kallikrein-7 zymogen | P49862 | purified proKLK7, EDANS-DABCYL substrate fluorescence; 100% is mature enzyme control, 0% vehicle | activation, % at 7 µM | 370,000 compounds, 0.9% hits;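 active means activation above the mean of all tested compounds plus 3 SD, computed per campaign excluding outliers beyond control limits, cut at about 13% in these data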
# proKLK7 act conf: confirmation of human kallikrein-7 zymogen activators | activation, % at 7 µM | 3,200 compounds, 68% hits | purified proKLK7, EDANS-DABCYL substrate fluorescence; scaled: vehicle 0, mature enzyme 100 | shares compounds with proKLK7 act | AID 686949;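 active means activation, as change over the incubation, above the mean of all tested compounds plus 3 SD, cut at about 13% in these data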
# EDANS interfere: counter-screen for kallikrein-7 activators: EDANS-DABCYL optical interference. shares compounds with proKLK7 act. EDANS-DABCYL substrate fluorescence interference, no enzyme, 4 h; solvent 0%, active enzyme control 100%. activation, % at 7 µM. 3,200 compounds, 80% hits. AID 686952;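 active means activation above the all-compound mean plus 3 SD, ignoring values outside control-based bounds, cut at about 4.8% in these data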;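 further: value is the 4 h activation minus the activation read at time zero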
# EDANS interf: EDANS fluorescence interference in dose response, no enzyme | shares compounds with proKLK7 act | EDANS-DABCYL peptide fluorescence interference | EC50, µM | 250 compounds, 20% hits | AID 720493;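 active means compounds that raise the fluorescence signal in this interference counterscreen, with EC50 at or below 10 µM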;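 further: intact quenched peptide substrate alone read at 355 nm excitation and 520 nm emission; signal is fluorescence gain from T0 to T4 after four hours at room temperature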
# The depositor's hits bear a star; i = inactive; . = no result shown.
SMILES,ADAM10 inh,ADAM17 inh,FGF22 binding,Ecoli rRNA inh,proKLK7 act,proKLK7 act conf,EDANS interfere,others
Cc1nc(C(=O)NNC(=O)Nc2ccccc2)cs1,-1,-4,0,19,16*,-1,-1,
C/C=C/c1cnc2c(c1)C(=O)N([C@@H](C)CO)C[C@H](C)[C@@H](CN(C)C(=O)NC1CCCCC1)O2,.,.,0,3,.,.,.,
Cc1oc2ccc(O)cc2c1C(=O)c1ccc(Cl)cc1,3,-3,.,.,1,.,.,
O=C(OCc1cn([C@H]2CN(Cc3cccs3)[C@@H](c3ccccc3)C[C@@H]2O)nn1)c1ccccc1,-7,-1,0,0,0,.,.,
O=S(=O)(Nc1cc(S(=O)(=O)N2CCOCC2)ccc1O)c1ccc2c(c1)OCCCO2,-8,3,0,-1,0,.,.,
Cc1cccc(C)c1NC(=O)CNCC(=O)Nc1c(C)cccc1C,-6,-3,0,2,-1,.,.,
Cc1cc(C)c2nc(N3C(=O)C(O)=C(C(=O)c4ccco4)C3c3cccc(O)c3)sc2c1 (stereo unspecified),0,1,.,-21,14*,20*,22*,
CCOc1ccccc1NC(=O)c1cccc2ccccc12,4,-1,0,-7,1,.,.,
Nc1ccc(-c2nc3ncccc3o2)c(O)c1,i,i,0,3,21*,22*,21*,
Nc1nc2sc3c(c2cc1C(=O)N1CCOCC1)CCCC3,i,-168,.,.,14*,12,14*,
Cc1ccc2oc(=O)c3cc(C(=O)N4CCN(C)CC4)sc3c2c1,-24,-11,0,1,0,.,.,
Cc1nn(CCc2nn[nH]n2)c2nc(C(F)(F)F)cc(C(F)(F)F)c12,i,-265,.,.,30*,17*,12*,EDANS interf=>70
Cc1cccc(N/C=C/C(=C(C#N)C#N)N(C)C)c1,5,-1,.,.,0,.,.,
Cc1ccc(-c2cn3cccnc3n2)cc1NC(=O)c1ccc(Br)o1,i,i,.,.,22*,17*,4.9*,EDANS interf=>69
Cc1ccc(-c2csc3nc[nH]c(=O)c23)c(C)c1,7,0,0,-14,0,.,.,
COCC(=O)Nc1ccc2c(c1)[C@H]1C[C@@H](CC(=O)NCc3ccc(Cl)cc3)O[C@@H](CO)[C@H]1O2,.,.,0,0,.,.,.,
Cc1ccc(C2NC(=O)c3ccccc3N2)c(C)c1 (stereo unspecified),i,i,0,13,32*,29*,26*,
CC(C)NC(=O)N(C)C[C@H]1Oc2ccc(NC(=O)C3CCCCC3)cc2CC(=O)N([C@H](C)CO)C[C@@H]1C,.,.,0,1,.,.,.,
CC1=C(C#N)C(C)C2=C(CC(C)(C)CC2=O)N1 (stereo unspecified),i,-317,.,.,16*,39*,40*,
CC(=O)Nc1cccc2c1O[C@H](CN(C)C(C)=O)[C@@H](C)CN(C)C2=O,.,.,.,2,.,.,.,
C=CCNC(=S)NNC(=O)c1cccn(Cc2cccc(Cl)c2)c1=O,-460,-46,.,.,27*,42*,44*,
Cc1ccc2nc(N(CCCN(C)C)C(=O)c3ccc(S(=O)(=O)N4CCCCCC4)cc3)sc2c1,12,-4,0,-60,0,.,.,
O=C1N[C@H](Cc2ccccc2)COCn2nncc2CC[C@H]1Cc1ccccc1,.,.,0,2,.,.,.,
Cc1ccccc1C(=O)N1CCC(C(=O)N2CCN(c3ncccn3)CC2)CC1,-15,-4,0,10,0,.,.,
CC(=O)N(C)C[C@@H]1Oc2cc(C#Cc3ccc(F)cc3)ccc2S(=O)(=O)N([C@@H](C)CO)C[C@H]1C,.,.,0,-28,.,.,.,
SMILES,ADAM10 inh,ADAM17 inh,FGF22 binding,Ecoli rRNA inh,proKLK7 act,proKLK7 act conf,EDANS interfere,others
COC(=O)c1ccc2c(c1)C(C)(C)C(/C=C/c1ccc(O)cc1)=[N+]2C,-56,-42,.,.,25*,0,2,
C[C@]12CCC3C4(C=CC5(C=C4C(=O)C4CCCCC4)C[C@@H](O)CC[C@]35C)C1CC[C@@]2(O)CN1CCC(n2c(=O)[nH]c3ccccc32)CC1 (stereo partly specified),.,.,0,.,.,.,.,
COc1cc2c(C#N)c(N3CCN(C)CC3)nc(N)c2c(N)n1,i,-328,.,.,65*,48*,61*,
COC(=O)C1CCN(C(=O)c2cc(-c3ccco3)nc3ccccc23)CC1,i,-443,0,.,48*,36*,27*,EDANS interf=>70
COCCCNC(=O)COc1cc2c(c3oc(=O)c(C)c(C)c13)CCC(C)(C)O2,i,i,0,-11,18*,-94,-74,
CN(CC(=O)Nc1cccc(F)c1)C(=O)c1cn(-c2ccccc2)nc1-c1cccs1,15,6,0,-22,1,.,.,
Cc1nc2[nH]c(=O)c3c(n2n1)NC1=C(C(=O)CC(C)(C)C1)C3c1ccccc1 (stereo unspecified),i,-233,.,.,47*,8,11*,
CCc1cc(C(=O)OC)c(NC(=O)CCC(=O)O)s1,1,-4,.,.,1,.,.,
CN1C(=O)c2ccccc2N(C)C1c1ccc2c(c1)OCO2 (stereo unspecified),i,-416,.,.,19*,22*,18*,EDANS interf=>69
COc1ccccc1N1CCN(C(=O)c2cc3c(=O)n4ccccc4nc3s2)CC1,-262,-66,0,.,7,.,.,
COc1ccc2nc(NC(=O)c3cccs3)sc2c1,-358,-166,0,.,25*,2,1,
CCOC(=O)c1cnn2c(C(F)(F)F)cc(-c3ccco3)nc12,i,-276,.,.,31*,26*,43*,
O=C(COC(=O)Cc1ccc(F)cc1)NCCc1ccccc1,-4,-6,0,4,0,.,.,
C[C@@H]1CCCCO[C@H](CN(C)S(=O)(=O)c2cccs2)[C@H](C)CN([C@@H](C)CO)C(=O)c2cc(NS(=O)(=O)c3cn(C)cn3)ccc2O1,.,.,0,-7,.,.,.,
O=C(NCC[C@H]1CC[C@@H](NS(=O)(=O)c2cccc(F)c2)[C@H](CO)O1)c1cnccn1,.,.,0,3,.,.,.,
CC(C)C#Cc1ccc([C@@H]2[C@@H](CO)N3C(=O)CN(C(=O)NC4CCCCC4)C[C@H]23)cc1,.,.,.,-2,.,.,.,
CC1=C([C@H](O)CCc2ccccc2)[C@H](CO)n2c(=O)n(-c3ccccc3)c(=O)n2C1,.,.,-1,.,.,.,.,
CCCC(=O)N1CC2(CN[C@@H](CO)c3c2c2ccc(OC)cc2n3C)C1,.,.,.,2,.,.,.,
